From PubChem BioAssay
Many of the other results were omitted from the sample, so hits are more common in it than they were.
ST2 IL33 inh – IL1RL1 inhibition. inhibition, % for hits at 17 µM. AlphaLISA ST2-Fc/biotin-IL-33 interaction, 1 h. 78,000 tested, 2.3% active. AID 1259354; in the data active means inhibition above about 30%
Target sequence (Q01638 whole entry, looked up): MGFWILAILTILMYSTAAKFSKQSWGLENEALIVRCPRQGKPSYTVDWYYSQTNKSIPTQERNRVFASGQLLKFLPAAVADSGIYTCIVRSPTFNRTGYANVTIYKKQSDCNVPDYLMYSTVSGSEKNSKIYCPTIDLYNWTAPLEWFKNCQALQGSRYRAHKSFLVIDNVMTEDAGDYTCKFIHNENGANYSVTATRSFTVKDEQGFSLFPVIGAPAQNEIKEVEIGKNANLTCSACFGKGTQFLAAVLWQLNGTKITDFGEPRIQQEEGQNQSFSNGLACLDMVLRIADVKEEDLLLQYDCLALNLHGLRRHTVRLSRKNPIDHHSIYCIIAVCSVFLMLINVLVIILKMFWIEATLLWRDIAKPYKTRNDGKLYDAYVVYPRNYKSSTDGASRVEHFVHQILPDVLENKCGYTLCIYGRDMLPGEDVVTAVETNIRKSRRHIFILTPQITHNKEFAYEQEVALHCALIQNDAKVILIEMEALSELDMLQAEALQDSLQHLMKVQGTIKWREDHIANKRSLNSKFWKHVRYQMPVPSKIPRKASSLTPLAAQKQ
Numbers without * were called inactive; i = inactive; ! = not active in a repeat.

SMILES | ST2 IL33 inh
Cc1ccc(N2C(=O)c3cccc([N+](=O)[O-])c3C2=O)cc1Cl | i
CCOC(=O)C1(C(=O)OCC)Oc2c(OC)cccc2C1O (configuration not stated) | i
COc1ccc(NC(=O)c2ccc(Cl)cc2)cc1 | i
CCc1ccc(NS(=O)(=O)c2ccc(OC)c(OC)c2)cc1 | i
COc1ccc(C(=O)N2CCN(c3ccc([N+](=O)[O-])cc3)CC2)cc1OC | i
CSCc1ccc(C(=O)N(C)C2CCCN(C3Cc4ccccc4C3)C2)o1 (configuration not stated) | i
CCOc1ccc(-c2nc3s/c(=C\c4ccc(C)cc4)c(=O)n3n2)cc1 | i
Cc1cc(C)c(S(=O)(=O)N2CCCC2=O)c(C)c1 | i
COc1cc(/C=C/C(=O)O)cc(OC)c1OC | i
COc1ccccc1CNC(=O)C[C@@H]1CCNC[C@@H]1Cc1cc(-c2ccccc2)on1 | i
COc1ccc(/C=C(/C#N)c2nc(-c3cccs3)cs2)cc1OC | 49%*
CCc1ccc(C2CC(=O)NC(SCC(N)=O)=C2C#N)cc1 (configuration not stated) | i
N#CC1=C(SCc2ccccc2)NC(=O)CC1c1ccc(F)cc1 (configuration not stated) | i
CS(=O)(=O)c1nc(-c2ccc(Cl)cc2)cc(C(F)(F)F)n1 | i
CCN(CC)CCNC(=O)CN1C(=O)/C(=C\c2ccc(Cl)cc2)Sc2ccccc21 | 33%*
O=C(O)COc1ccc(C2C3=C(CCCC3=O)OC3=C2C(=O)CCC3)cc1 | i
CC1(C)CC(=O)C2=C(C1)Nc1nc(SCc3ccccc3Cl)[nH]c(=O)c1C2c1ccncc1 (configuration not stated) | i
COc1ccc(Cc2nnc(NC(=O)Nc3cccc(Cl)c3)s2)cc1OC | i
Cc1cc(C)c(S(=O)(=O)n2cnc3ccccc32)c(C)c1 | i
O=S(=O)(c1ccccc1)c1nc(-c2ccccc2F)oc1N1CCCCC1 | 32%*
Cc1nc(C(C)C)sc1C(=O)N1CCOC(CCN(C)C)C1 (configuration not stated) | i
COc1cccc(N2COc3cc(C)c(Cl)c(C)c3C2)c1 | i
CSc1ccc(C2Nc3ccccc3C(=O)N2c2ccc(C)cc2)cc1 (configuration not stated) | i
O=c1[nH]c(CN2CCCC2)nc2c1C1(CCCC1)Cc1ccccc1-2 | i
[N-]=C=C1C(=O)N(CCc2ccccc2)C(=O)C([n+]2ccccc2)C1c1ccc([N+](=O)[O-])cc1 (configuration not stated) | 42%*
SMILES | ST2 IL33 inh
CCn1ncc(C(=O)NCCSc2nc3ccccc3o2)c1C | i
CC1CC(C)CN(C(=O)c2ccc([N+](=O)[O-])cc2)C1 (configuration not stated) | i
CC(=O)N1CCC(N2C[C@H](O)C[C@H]2c2nc(-c3ccc(C(F)(F)F)cc3)no2)CC1 | i
O=C(O)c1ccc(CN2C[C@H](O)C[C@H]2c2nc(-c3ccccc3)no2)cc1 | i
O=C(O)CN1C(=O)C2CCCN2c2ccc(C(=O)N3CCOCC3)cc21 (configuration not stated) | i
CCOc1ccc(C2CC(=O)N3CN(c4ccc(Cl)cc4)CSC3=C2C#N)cc1 (configuration not stated) | i
CN(C)CCCn1c(-c2ccc([N+](=O)[O-])cc2)csc1=Nc1ccccc1 | 51%*
COC(=O)C1C(=O)C2=C(CC1C)NC(C)=C(C(=O)OC1CCCCCC1)C2c1cccc(O)c1 (configuration not stated) | i
COc1ccc(N2CCN(Cc3ccoc3)CC2)cc1 | i
COc1cccc(NC(=O)CSc2c3c(nc4ccccc24)CCC3)c1 | i
CC(C)NC(=O)C1CC(=O)N(c2ccc(F)c(Cl)c2)C1 (configuration not stated) | i
O=C1C(N2CCOCC2)=CC(=NS(=O)(=O)c2ccccc2)c2ccccc21 | 41%*
COc1ccccc1Cc1nc(-c2cccc([N+](=O)[O-])c2)no1 | 32%*
COc1ccc(Br)cc1/C=C1\C(=O)Nc2ccc(Br)cc21 | 36%*
CC1=CC(C)(C)Nc2ccc(OC(=O)c3ccc4c(c3)OCO4)cc21 | 30%*
O=C(C1CC(Cc2ccc(F)cc2)=NO1)N1CCCC(COc2ccccc2F)C1 (configuration not stated) | i
CC(C)Cc1n[nH]c(Cn2[nH]c(=O)ccc2=O)n1 | i
O=C(CN1C(=O)CCSc2ccccc21)Nc1ccc(Br)cc1 | i
CCOc1ccc(S(=O)(=O)NCC(=O)O)cc1 | i
Cc1ccc(S(=O)(=O)N2CCCCC2)cc1 | i
Cc1cccc(NC(c2cccc(C)n2)c2ccc3ccc(C)nc3c2O)n1 (configuration not stated) | i
COc1ccc(-c2csc(=Nc3ccccc3)n2CCO)cc1F | 48%*
CCOC(=O)C1=C(C)Nc2nc(SCc3ccccc3F)nn2C1c1ccc(OC)cc1 (configuration not stated) | i
COc1ccc(OCC(=O)Nc2c(C(=O)Nc3cccc(F)c3)oc3ccccc23)cc1 | i
O=c1[nH]nc(SCc2ccc(Br)cc2)c(=O)[nH]1 | i
SMILES | ST2 IL33 inh
Cc1ccc(S(=O)(=O)N(c2ccccc2N2CCOCC2)C(F)F)cc1 | i
CCOC(=O)c1sc2nc(C)nc(Nc3ccc(Cl)cc3)c2c1C | i
Cc1cc(S(=O)(=O)n2nnc3cc(Cl)ccc32)ccc1Cl | i
O=C(Cn1c(=O)c2sccc2n(Cc2ccc(Cl)cc2)c1=O)NCc1ccco1 | i
Cc1ccc(NCN2C(=O)c3ccccc3C2=O)c(C)c1 | i
CC12CCC3C1C(c1c(cc(O)c(C(=O)c4ccccc4)c1O)O2)C3(C)C (configuration not stated) | 31%*
O=c1oc(-c2ccccc2)nc2ccc(Cl)cc12 | i
O=C(c1ccccc1)c1cc(Br)ccc1O | i
COc1ccc(OC)c(C2CCN(c3cc(OC)ncn3)C2)c1 (configuration not stated) | i
CCOc1ccc(N=C2C(=O)N(CN3CCN(c4ccccc4)CC3)c3ccccc32)cc1 | i
Cc1ccccc1-n1cc(Cn2ccnc2-c2ccccc2C(=O)O)cn1 | i
O=C(CCS(=O)(=O)c1cccc2nonc12)NCc1ccc(F)cc1 | i
Cc1cc(Nc2ccccc2Cl)n2ncnc2n1 | i
O=S(=O)(c1cccc(Cl)c1Cl)N1CCOCC1 | i
COc1ccc(CCN2CC(NCc3ccc4c(c3)CCO4)CC2=O)cc1 (configuration not stated) | i
O=C1N(CCc2ccccc2)C[C@@H]2C[C@@H](c3cnc(-c4ccccc4)s3)N3CCC[C@@]123 | i
Cc1cccc(C2=N/C(=C\C=C\c3ccccc3)C(=O)O2)c1 | 37%*
c1cnc(Nc2nc(-c3ccncc3)cs2)nc1 | i
COc1ccc(-c2cc(=O)c3cc(F)ccc3o2)cc1OC | i
Cc1ccn2c(Nc3ccccc3)c(-c3ccc(C)o3)nc2c1 | i
C=CCn1c(-c2ccccc2)csc1=Nc1cccc([N+](=O)[O-])c1 | 59%*
O=C1C[C@@H]2CCN(Cc3ccccc3)C[C@@H]2CCN1C1CCCCC1 | 76%*
COc1ccccc1C1C(C(=O)OC2CCCCC2)=C(C)Nc2nnnn21 (configuration not stated) | i
Cc1cccc(C2=N/C(=C\c3ccc(N(C)C)cc3)C(=O)O2)c1 | 39%*
Cc1ccccc1CN1C2=NC(=O)CN2c2ccccc21 | i
CC(=O)Nc1ccc(S(=O)(=O)N[C@H]2C[C@@H](c3nc(-c4ccc5c(c4)OCO5)no3)N(C)C2)cc1 | i
Cc1[nH]nc2c1C(c1c(F)cccc1F)C(C#N)=C(N)O2 (configuration not stated) | 32%*
N#CC1=C(N)Oc2nc[nH]c(=O)c2C1c1ccccc1Cl (configuration not stated) | 94%*
